CASP6 VEID inh: human caspase-6 inhibitors, primary screen, biochemical, VEID-R110 fluorescence, single point, set 2 | inhibition, % at 12.5 µM | hit rate 0.53% among 350,000 | P55212 | purified caspase-6, Z-VEID-R110 cleavage fluorescence;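 active means mean inhibition across replicates at least about 35%, with every replicate also reaching that limit, limit read from the data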;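 further: 0% = median of neutral control wells and 100% = no fluorescence left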
ERAP1 inh: human ERAP1 aminopeptidase inhibitors, primary screen, biochemical, single point, plate reader; recombinant ERAP1, Leu-AMC fluorescence, 60 min; hit rate 0.15% among 340,000; inhibition, % at 10.7 µM; Endoplasmic reticulum aminopeptidase 1 (Homo sapiens), Q9NZ08;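 active means mean replicate inhibition of at least 30%, or all replicates individually reaching that 30% level; inactive means mean below 30% and not every replicate reaching it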;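 further: 0% = neutral control wells and 100% = L-leucinethiol positive control wells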
SIRT5 block: SIRT5 desuccinylase inhibitors, primary screen, biochemical, fluorescence imaging, single point, set 5; AID 652115, 2013; inhibition, % at 15 µM; Purified SirT5, succinyl-peptide AMC, trypsin-coupled fluorescence; NAD-dependent protein deacylase sirtuin-5, mitochondrial (Homo sapiens), Q9NXA8; hit rate 1.1% among 330,000; in the data active means inhibition above about 15%
Target sequence (Q9NXA8 whole entry, looked up): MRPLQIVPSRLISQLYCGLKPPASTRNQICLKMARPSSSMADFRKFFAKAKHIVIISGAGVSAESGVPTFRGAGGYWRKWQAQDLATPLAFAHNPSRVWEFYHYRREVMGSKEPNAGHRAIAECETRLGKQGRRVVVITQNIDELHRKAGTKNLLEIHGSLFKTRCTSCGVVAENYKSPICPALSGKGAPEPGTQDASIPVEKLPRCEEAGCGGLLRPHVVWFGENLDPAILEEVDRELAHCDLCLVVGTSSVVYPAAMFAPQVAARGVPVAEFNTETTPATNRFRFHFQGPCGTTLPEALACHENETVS
FGF22 binding: binders of human FGF22 protein, primary screen, FGF22 synaptogenesis inhibitor project, biophysical, thermal shift, single point | Fibroblast growth factor 22 (Homo sapiens), Q9HCT0 | hit rate 1.5% among 340,000 | recombinant FGF22 thermal shift, SYPRO orange fluorescence; percent of sucrose octasulfate shift, DMSO zero | activity (Tm shift, normalised), % at 9.99 µM | AID 651658, 2012;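 active means mean Tm shift, scaled 0 neutral to 100 positive control, at about 1.3% or above, every replicate too, limit read from the data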
Target sequence (Q9HCT0 whole entry, looked up): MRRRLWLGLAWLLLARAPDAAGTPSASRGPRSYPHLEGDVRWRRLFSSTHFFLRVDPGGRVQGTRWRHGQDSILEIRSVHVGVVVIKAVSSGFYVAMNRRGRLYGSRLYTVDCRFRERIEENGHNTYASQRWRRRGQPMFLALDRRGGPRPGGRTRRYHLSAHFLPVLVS
Active calls of the source: *; . = no result shown. A selection: hits, their analogues and other compounds. The true share with any hit is near 3.1%.

SMILES	CASP6 VEID inh	ERAP1 inh	SIRT5 block	FGF22 binding
O=c1c(O)c(-c2ccc(O)c(O)c2)oc2cc(O)ccc12	65*	4	2	0
CCOCCCNC(=O)Cc1ccc(F)cc1	-3	-1	-3	0
CCCCCCCCNc1ncnc2[nH]ncc12	-3	2	2	0
COc1cc(/C=N/NC(=O)c2ccccc2)ccc1O	-3	1	0	42
COc1ccc2c3c([nH]c2c1)[C@H](CO)N(C(=O)c1ccc(F)cc1)CC31CN(C)C1	.	.	.	0
Cn1cccc1CC(=O)NNC(=O)Nc1ccc(Cl)cc1	1	2	-3	44*
CC(C)CC#Cc1ccc2c(c1)O[C@@H](CN(C)S(=O)(=O)c1cccc(F)c1)[C@H](C)CN([C@@H](C)CO)S2(=O)=O	2	-10	17*	.
C[C@H](CO)N1C[C@H](C)[C@H](CN(C)Cc2cncnc2)Oc2cc(C#CC3CCCC3)ccc2S1(=O)=O	-1	0	17*	0
CC(C)(C)c1cc(CCC(=O)NCCc2ccccn2)cc(C(C)(C)C)c1O	2	-5	.	0
CC(C(=O)N(C)C1CCS(=O)(=O)C1)N1C(=O)/C(=C/c2ccco2)SC1=S (stereo not given)	45*	3	3	0
CC(C)(C)c1ccc(OC(=O)N2CCOCC2)cc1	0	1	16*	0
COCCNC(=O)C(=O)N/N=C(\C)CC(=O)Nc1ccc2c(c1)OCO2	0	-8	-1	0
CCn1c(SCC(=O)N2CCCCCC2)nc2ccccc2c1=O	-1	-1	1	0
Cc1noc(C)c1S(=O)(=O)Nc1ccc2c(c1)C(=O)N([C@H](C)CO)C[C@@H](C)[C@H](CN(C)Cc1ccc(Cl)c(Cl)c1)OCCCC[C@@H](C)O2	-1	0	17*	1
COc1ccccc1S(=O)(=O)N(C)C[C@H]1Oc2cc(C#CCC(C)C)ccc2S(=O)(=O)N([C@H](C)CO)C[C@@H]1C	6	1	30*	0
CC[C@]12c3[nH]c4ccccc4c3CCN1C(=O)C(CC(=O)NCCC1=CCCCC1)C[C@@H]2C(=O)N1CCN(C(=O)C2CC2)CC1 (stereo not given in full)	0	2	3	0
COC(=O)c1sc(C(C)(C)C)cc1CS(=O)(=O)c1ccc(Cl)cc1	-4	0	-1	15*
CCCN(C)C[C@H]1OCCCC[C@H](C)Oc2ccc(NS(=O)(=O)c3ccc(F)cc3)cc2C(=O)N([C@H](C)CO)C[C@H]1C	3	1	0	0
O=C(C[C@@H]1CC[C@@H]2[C@H](COC[C@@H](O)CN2C(=O)Nc2cccc(Cl)c2)O1)N1CCCCC1	-2	-4	1	0
OC[C@H]1O[C@H](OCCc2ccc(O)cc2)[C@H](O)[C@@H](O)[C@@H]1O	-3	.	.	0
COc1ccc(NC(=S)NNc2ccc(S(=O)(=O)Nc3ccccc3C(=O)O)cc2[N+](=O)[O-])cc1	15	-15	17*	.
COC(=O)C[C@H]1CC[C@H]2[C@@H](COc3ccc(NC(=O)c4ccc(F)c(F)c4)cc3C(=O)N2C)O1	0	3	-2	.
COC(=O)c1ccc(CO/N=C/c2ccc(OC)cc2)o1	0	2	1	44*
CC(C)CCN1C(=O)c2ccccc2C1c1nnnn1-c1ccc2c(c1)OCCO2 (stereo not given)	1	.	25*	0
CN(C)CC(=O)Nc1ccc2c(c1)[C@@H]1C[C@@H](CC(=O)NCc3cccnc3)O[C@@H](CO)[C@@H]1O2	1	-2	3	0
SMILES	CASP6 VEID inh	ERAP1 inh	SIRT5 block	FGF22 binding
CCOC(=O)CC1C(=O)NCCN1C1CCCC1 (stereo not given)	3	0	20*	0
CC(=O)NC1C(=O)N(CCN2CCOCC2)c2ccc(F)cc21 (stereo not given)	52*	16	-19	0
Cc1cc(/C=C2/C(=O)N(C)C(=S)N2C)ccc1N1CCCC1	-3	-4	-2	43*
CCc1cc(=O)oc2c(CN3CCN(C)CC3)c(O)ccc12	-8	36*	-116	41
COc1cccc(OCc2ccc(Cn3nc(NC(=O)NCCc4ccc(OC)c(OC)c4)c4ccccc43)cc2)c1	1	0	35*	0
Cc1cc(Br)ccc1SCC(=O)OCC(=O)NCc1ccco1	48*	1	13	0
COc1ccccc1CCc1nnc(CCC(=O)N(C)Cc2cccc3cnccc23)o1	2	-5	-1	44*
COc1ccc2c(c1)C(C)=CC(C)(C)N2S(=O)(=O)c1ccc(C)cc1	0	0	0	0
C[C@@H]1CN([C@@H](C)CO)C(=O)c2ccccc2-c2ccccc2CO[C@@H]1CN(C)C(=O)C1CC1	-3	0	0	0
CSc1ncccc1C(=O)OCC(=O)Nc1ccc(C)c(S(=O)(=O)N2CCOCC2)c1	-3	2	.	43*
CC(C)(C)C(=O)Nc1sc2c(c1C(=O)Nc1ccccn1)CCCC2	-3	-2	18*	1
O=C(Nc1ccncc1)c1ccc(-c2ccccc2)cc1	-1	1	2	45*
C[C@H](CO)N1C[C@H](C)[C@H](CN(C)C(=O)C2CCCCC2)OCCCC[C@H](C)Oc2ccc(NS(=O)(=O)c3ccc(F)cc3)cc2C1=O	-1	4	4	0
O=c1cc(-c2ccc(O)cc2)oc2cc(O)cc(O)c12	2	0	4	0
NC(=O)c1ccc(NCCc2ccco2)cc1	4	-3	-3	0
CN1C(=O)c2cc(NS(C)(=O)=O)ccc2OC[C@H]2O[C@H](CC(=O)N3CCOCC3)CC[C@@H]21	3	1	-1	0
Cc1ccc(S(=O)(=O)N(C)C[C@H]2OCCCC[C@H](C)Oc3ccc(NC(=O)c4ccccc4)cc3C(=O)N([C@H](C)CO)C[C@H]2C)cc1	-1	4	7	0
CCOC(=O)c1nn(C)c2[nH]c(=O)n(C)c(=O)c12	2	4	.	44*
C[C@@H]1CN([C@H](C)CO)C(=O)c2cc(NS(=O)(=O)c3ccccc3)ccc2O[C@@H](C)CCCCO[C@@H]1CN(C)S(=O)(=O)c1ccc(F)cc1	-1	2	1	-1
C[C@H]1CN([C@@H](C)CO)C(=O)Cc2cc(NS(=O)(=O)c3cccs3)ccc2O[C@@H]1CN(C)Cc1ccc(-c2ccccc2)cc1	0	-2	15*	0
CN1C(=O)N(C)c2cccc3cccc1c23	0	-6	-3	0
CCCCn1nnc(NC(=S)NC(=O)c2cccs2)n1	2	-4	21*	-1
[O-][N+](=Cc1ccccc1)CC1(O)CCCCC1	4	0	.	43*
CO/N=C/CC(=O)c1ccc(-c2ccccc2)cc1	-1	-8	29*	0
Cc1noc(C)c1NC(=O)Nc1cccc2c1O[C@H](CN(C)Cc1ccc(C(=O)Nc3ccccc3N)cc1)[C@@H](C)CN([C@@H](C)CO)C2=O	1	2	22*	0

Screens (PubChem)
